The values that follow come from publication PMC11006913.

Residue numbers refer to the chain shown, from its start.

Holding throughout (test): PBM; 200 nM protein, PBS
Holding throughout (details): dsDNA, one strand shown

The target of test [1] is T1, SIX6 (Homo sapiens, UniProt O95475 114-200, L167I).
T1 sequence: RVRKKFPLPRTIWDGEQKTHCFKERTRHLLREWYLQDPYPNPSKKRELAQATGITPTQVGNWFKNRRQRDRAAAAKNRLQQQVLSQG

For test [2], the target named is T2, SIX6 (Homo sapiens, UniProt O95475 114-200, L143V).
T2 sequence: T1 sequence with L30V, I54L

The target in test [3] is T3, SIX6 (Homo sapiens, UniProt O95475 114-200, H141N).
T3 sequence: T1 sequence with H28N, I54L

Test [4] has as its target T4, SIX6 (Homo sapiens, UniProt O95475 114-200, T165P).
T4 sequence: T1 sequence with T52P, I54L

The target in test [5] is T5, SIX6 (Homo sapiens, UniProt O95475 114-200, L167M).
T5 sequence: T1 sequence with I54M

For test [6], the target named is T6, SIX6 (Homo sapiens, UniProt O95475 114-200, L143M).
T6 sequence: T1 sequence with L30M, I54L

Test [7] has as its target T7, SIX6 (Homo sapiens, UniProt O95475 114-200, L143I).
T7 sequence: T1 sequence with L30I, I54L

For test [8], the target named is T8, SIX6 (Homo sapiens, UniProt O95475 114-200, T165G).
T8 sequence: T1 sequence with T52G, I54L

Test [9] addresses T9, SIX6 (Homo sapiens, UniProt O95475 114-200, T139Q).
T9 sequence: T1 sequence with T26Q, I54L

Test [10] has as its target T10, SIX6 (Homo sapiens, UniProt O95475 114-200, T165A).
T10 sequence: T1 sequence with T52A, I54L

For test [11], the target named is T11, SIX6 (Homo sapiens, UniProt O95475 114-200, L167V).
T11 sequence: T1 sequence with I54V

Test [12] has as its target T12, SIX6 (Homo sapiens, UniProt O95475 114-200).
T12 sequence: T1 sequence with I54L

In test [13] the target is T13, SIX6 (Homo sapiens, UniProt O95475 114-200, T165I).
T13 sequence: T1 sequence with T52I, I54L

Turning to GGCGACCC, the binding signal in the test with SIX6 [1] is 8.98 upbm affinity estimate (log intensity, higher = more binding, comparable within an allelic series); in the test with SIX6 [2] it was 8.85 upbm affinity estimate (log intensity, higher = more binding, comparable within an allelic series); with SIX6 [3], 9.03 upbm affinity estimate (log intensity, higher = more binding, comparable within an allelic series); in the test with SIX6 [4], 8.9 upbm affinity estimate (log intensity, higher = more binding, comparable within an allelic series); in the test with SIX6 [5] it was 8.99 upbm affinity estimate (log intensity, higher = more binding, comparable within an allelic series); with SIX6 [6], 9.09 upbm affinity estimate (log intensity, higher = more binding, comparable within an allelic series). Besides, the binding signal with SIX6 [7] was 8.97 upbm affinity estimate (log intensity, higher = more binding, comparable within an allelic series); with SIX6 [8], 9.01 upbm affinity estimate (log intensity, higher = more binding, comparable within an allelic series); in the test with SIX6 [9], 9.15 upbm affinity estimate (log intensity, higher = more binding, comparable within an allelic series); with SIX6 [10], 9.04 upbm affinity estimate (log intensity, higher = more binding, comparable within an allelic series); with SIX6 [11], 8.91 upbm affinity estimate (log intensity, higher = more binding, comparable within an allelic series); with SIX6 [12], 9.01 upbm affinity estimate (log intensity, higher = more binding, comparable within an allelic series). The binding signal in the test with SIX6 [13] is 9.02 upbm affinity estimate (log intensity, higher = more binding, comparable within an allelic series).
As to GAGTATCA, the binding signal was 11.2 upbm affinity estimate (log intensity, higher = more binding, comparable within an allelic series) with SIX6 [1]; 10.2 upbm affinity estimate (log intensity, higher = more binding, comparable within an allelic series) with SIX6 [2]; 11.3 upbm affinity estimate (log intensity, higher = more binding, comparable within an allelic series) with SIX6 [3]; 9.54 upbm affinity estimate (log intensity, higher = more binding, comparable within an allelic series) with SIX6 [4]; 10.6 upbm affinity estimate (log intensity, higher = more binding, comparable within an allelic series) with SIX6 [5]; 10.9 upbm affinity estimate (log intensity, higher = more binding, comparable within an allelic series) with SIX6 [6]. Besides, the binding signal is 10.3 upbm affinity estimate (log intensity, higher = more binding, comparable within an allelic series) with SIX6 [7]; 11.3 upbm affinity estimate (log intensity, higher = more binding, comparable within an allelic series) in the test with SIX6 [8]; 11.2 upbm affinity estimate (log intensity, higher = more binding, comparable within an allelic series) with SIX6 [9]; 11.2 upbm affinity estimate (log intensity, higher = more binding, comparable within an allelic series) with SIX6 [10]; 11 upbm affinity estimate (log intensity, higher = more binding, comparable within an allelic series) in the test with SIX6 [11]; 10.9 upbm affinity estimate (log intensity, higher = more binding, comparable within an allelic series) with SIX6 [12]. Besides, in the test with SIX6 [13], the binding signal is 11.1 upbm affinity estimate (log intensity, higher = more binding, comparable within an allelic series).
As to ATGGGGGC, the binding signal with SIX6 [1] is 8.95 upbm affinity estimate (log intensity, higher = more binding, comparable within an allelic series); with SIX6 [2], 8.73 upbm affinity estimate (log intensity, higher = more binding, comparable within an allelic series); with SIX6 [3], 9.01 upbm affinity estimate (log intensity, higher = more binding, comparable within an allelic series); in the test with SIX6 [4], 8.77 upbm affinity estimate (log intensity, higher = more binding, comparable within an allelic series); in the test with SIX6 [5] it was 8.95 upbm affinity estimate (log intensity, higher = more binding, comparable within an allelic series); with SIX6 [6] it was 8.95 upbm affinity estimate (log intensity, higher = more binding, comparable within an allelic series). Further, the binding signal was 8.81 upbm affinity estimate (log intensity, higher = more binding, comparable within an allelic series) with SIX6 [7]; 8.95 upbm affinity estimate (log intensity, higher = more binding, comparable within an allelic series) with SIX6 [8]; 9.11 upbm affinity estimate (log intensity, higher = more binding, comparable within an allelic series) in the test with SIX6 [9]; 8.97 upbm affinity estimate (log intensity, higher = more binding, comparable within an allelic series) with SIX6 [10]; 8.97 upbm affinity estimate (log intensity, higher = more binding, comparable within an allelic series) in the test with SIX6 [11]; 8.87 upbm affinity estimate (log intensity, higher = more binding, comparable within an allelic series) with SIX6 [12]. Further, the binding signal with SIX6 [13] was 8.97 upbm affinity estimate (log intensity, higher = more binding, comparable within an allelic series).
Turning to CGGTATCA, the binding signal with SIX6 [1] was 11.3 upbm affinity estimate (log intensity, higher = more binding, comparable within an allelic series); with SIX6 [2], 10.3 upbm affinity estimate (log intensity, higher = more binding, comparable within an allelic series); with SIX6 [3], 11.3 upbm affinity estimate (log intensity, higher = more binding, comparable within an allelic series); with SIX6 [4], 9.64 upbm affinity estimate (log intensity, higher = more binding, comparable within an allelic series); in the test with SIX6 [5], 10.6 upbm affinity estimate (log intensity, higher = more binding, comparable within an allelic series); in the test with SIX6 [6], 11 upbm affinity estimate (log intensity, higher = more binding, comparable within an allelic series). The binding signal with SIX6 [7] is 10.4 upbm affinity estimate (log intensity, higher = more binding, comparable within an allelic series); with SIX6 [8], 11.5 upbm affinity estimate (log intensity, higher = more binding, comparable within an allelic series); with SIX6 [9], 11.4 upbm affinity estimate (log intensity, higher = more binding, comparable within an allelic series); with SIX6 [10], 11.3 upbm affinity estimate (log intensity, higher = more binding, comparable within an allelic series); with SIX6 [11], 11 upbm affinity estimate (log intensity, higher = more binding, comparable within an allelic series); with SIX6 [12] it was 11.1 upbm affinity estimate (log intensity, higher = more binding, comparable within an allelic series). Besides, the binding signal with SIX6 [13] was 11 upbm affinity estimate (log intensity, higher = more binding, comparable within an allelic series).
With AAGTGCGC, the binding signal in the test with SIX6 [1] was 8.9 upbm affinity estimate (log intensity, higher = more binding, comparable within an allelic series); with SIX6 [2], 9.07 upbm affinity estimate (log intensity, higher = more binding, comparable within an allelic series); with SIX6 [3], 8.88 upbm affinity estimate (log intensity, higher = more binding, comparable within an allelic series); with SIX6 [4] it was 9.2 upbm affinity estimate (log intensity, higher = more binding, comparable within an allelic series); with SIX6 [5] it was 9.05 upbm affinity estimate (log intensity, higher = more binding, comparable within an allelic series); in the test with SIX6 [6], 9.11 upbm affinity estimate (log intensity, higher = more binding, comparable within an allelic series). Moreover, the binding signal is 9.08 upbm affinity estimate (log intensity, higher = more binding, comparable within an allelic series) in the test with SIX6 [7]; 9 upbm affinity estimate (log intensity, higher = more binding, comparable within an allelic series) with SIX6 [8]; 9.05 upbm affinity estimate (log intensity, higher = more binding, comparable within an allelic series) in the test with SIX6 [9]; 8.96 upbm affinity estimate (log intensity, higher = more binding, comparable within an allelic series) in the test with SIX6 [10]; 8.99 upbm affinity estimate (log intensity, higher = more binding, comparable within an allelic series) with SIX6 [11]; 9.04 upbm affinity estimate (log intensity, higher = more binding, comparable within an allelic series) with SIX6 [12]. In addition, the binding signal with SIX6 [13] is 9.04 upbm affinity estimate (log intensity, higher = more binding, comparable within an allelic series).
With CCAGTGCG, the binding signal was 8.98 upbm affinity estimate (log intensity, higher = more binding, comparable within an allelic series) with SIX6 [1]; 8.96 upbm affinity estimate (log intensity, higher = more binding, comparable within an allelic series) in the test with SIX6 [2]; 9 upbm affinity estimate (log intensity, higher = more binding, comparable within an allelic series) with SIX6 [3]; 9.02 upbm affinity estimate (log intensity, higher = more binding, comparable within an allelic series) with SIX6 [4]; 8.94 upbm affinity estimate (log intensity, higher = more binding, comparable within an allelic series) with SIX6 [5]; 8.99 upbm affinity estimate (log intensity, higher = more binding, comparable within an allelic series) with SIX6 [6]. Besides, the binding signal in the test with SIX6 [7] was 9.05 upbm affinity estimate (log intensity, higher = more binding, comparable within an allelic series); in the test with SIX6 [8] it was 9.12 upbm affinity estimate (log intensity, higher = more binding, comparable within an allelic series); with SIX6 [9], 9.15 upbm affinity estimate (log intensity, higher = more binding, comparable within an allelic series); in the test with SIX6 [10], 9.01 upbm affinity estimate (log intensity, higher = more binding, comparable within an allelic series); in the test with SIX6 [11], 9.07 upbm affinity estimate (log intensity, higher = more binding, comparable within an allelic series); with SIX6 [12] it was 9.01 upbm affinity estimate (log intensity, higher = more binding, comparable within an allelic series). The binding signal with SIX6 [13] is 8.95 upbm affinity estimate (log intensity, higher = more binding, comparable within an allelic series).
As to GTATGATA, the binding signal with SIX6 [1] is 11 upbm affinity estimate (log intensity, higher = more binding, comparable within an allelic series); with SIX6 [2], 10.5 upbm affinity estimate (log intensity, higher = more binding, comparable within an allelic series); in the test with SIX6 [3] it was 11.1 upbm affinity estimate (log intensity, higher = more binding, comparable within an allelic series); in the test with SIX6 [4] it was 10.1 upbm affinity estimate (log intensity, higher = more binding, comparable within an allelic series); with SIX6 [5], 10.6 upbm affinity estimate (log intensity, higher = more binding, comparable within an allelic series); with SIX6 [6] it was 11 upbm affinity estimate (log intensity, higher = more binding, comparable within an allelic series). Moreover, the binding signal with SIX6 [7] is 10.5 upbm affinity estimate (log intensity, higher = more binding, comparable within an allelic series); in the test with SIX6 [8], 11.2 upbm affinity estimate (log intensity, higher = more binding, comparable within an allelic series); with SIX6 [9], 11.2 upbm affinity estimate (log intensity, higher = more binding, comparable within an allelic series); with SIX6 [10], 11 upbm affinity estimate (log intensity, higher = more binding, comparable within an allelic series); in the test with SIX6 [11], 10.9 upbm affinity estimate (log intensity, higher = more binding, comparable within an allelic series); with SIX6 [12], 11 upbm affinity estimate (log intensity, higher = more binding, comparable within an allelic series). In the test with SIX6 [13], the binding signal was 10.9 upbm affinity estimate (log intensity, higher = more binding, comparable within an allelic series).
ACGTATCA: the binding signal with SIX6 [1] is 11.3 upbm affinity estimate (log intensity, higher = more binding, comparable within an allelic series); with SIX6 [2], 10.3 upbm affinity estimate (log intensity, higher = more binding, comparable within an allelic series); in the test with SIX6 [3], 11.3 upbm affinity estimate (log intensity, higher = more binding, comparable within an allelic series); in the test with SIX6 [4], 9.82 upbm affinity estimate (log intensity, higher = more binding, comparable within an allelic series); with SIX6 [5] it was 10.7 upbm affinity estimate (log intensity, higher = more binding, comparable within an allelic series); with SIX6 [6], 11.1 upbm affinity estimate (log intensity, higher = more binding, comparable within an allelic series). The binding signal with SIX6 [7] was 10.4 upbm affinity estimate (log intensity, higher = more binding, comparable within an allelic series); with SIX6 [8], 11.3 upbm affinity estimate (log intensity, higher = more binding, comparable within an allelic series); in the test with SIX6 [9] it was 11.3 upbm affinity estimate (log intensity, higher = more binding, comparable within an allelic series); with SIX6 [10], 11.2 upbm affinity estimate (log intensity, higher = more binding, comparable within an allelic series); in the test with SIX6 [11] it was 11.1 upbm affinity estimate (log intensity, higher = more binding, comparable within an allelic series); with SIX6 [12] it was 11.1 upbm affinity estimate (log intensity, higher = more binding, comparable within an allelic series). For the same sequence, in the test with SIX6 [13], the binding signal was 11 upbm affinity estimate (log intensity, higher = more binding, comparable within an allelic series).
